# Reference: the supplement of paper PMC12645437, “Orthogonal IMiD-Degron Pairs Induce Selective Protein Degradation in Cells” (ACS Chemical Biology, 2025)
# Over roughly 8,300 sequences, “log2 fold change of degron read counts, EGFP-low vs EGFP+ sorted cells (limma voom), compound-induced degradation” has its median near -1.1; the highest 2% begin near 3.2. This excerpt belongs to a sample that is enriched for the highest values.
# T1: CRBN, Q96SW2
# T1 chain: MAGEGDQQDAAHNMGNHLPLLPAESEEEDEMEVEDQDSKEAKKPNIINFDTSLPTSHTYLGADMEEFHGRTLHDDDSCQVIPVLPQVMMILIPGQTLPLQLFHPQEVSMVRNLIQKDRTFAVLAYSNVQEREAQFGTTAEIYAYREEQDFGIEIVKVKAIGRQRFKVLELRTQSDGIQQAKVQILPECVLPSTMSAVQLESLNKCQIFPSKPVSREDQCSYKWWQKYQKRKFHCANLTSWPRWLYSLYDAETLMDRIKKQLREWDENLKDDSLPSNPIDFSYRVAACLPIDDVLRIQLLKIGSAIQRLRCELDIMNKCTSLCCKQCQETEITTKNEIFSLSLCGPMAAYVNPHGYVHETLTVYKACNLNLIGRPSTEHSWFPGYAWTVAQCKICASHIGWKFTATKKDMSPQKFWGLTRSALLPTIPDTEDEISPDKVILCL
# Target: T1, CRBN, Q96SW2
# Assay: log2 fold change of degron read counts, EGFP-low vs EGFP+ sorted cells (limma voom), compound-induced degradation; higher = more compound-induced degradation of the degron-EGFP fusion; degrons are variants of IKZF1/3 zinc finger 2; compound dose not given here
# Details: Jurkat, 18 h
# [1] = compound: compound 19 (5-tert-butyl-thalidomide)
# [2] = compound: compound 22 (5-morpholino-thalidomide)
# [3] = compound: compound 33 (diphenyl IMiD analogue)
# 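Note: pooled lentiviral library of zinc finger degron-EGFP fusions in mCherry-positive Jurkat cells, FACS-sorted after compound exposure, with degron abundance counted by next-generation sequencing.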
Sequence,log2 fold change of degron read counts [1],log2 fold change of degron read counts [2],log2 fold change of degron read counts [3],log2 fold change of degron read counts (compound: thalidomide)
"FECPICGRRFTQKGNLLRHIKL [46F_47E_49P_50I_52G_53R_54R_55F_67L_, Q9UKT9]",-0.662,-1.27,0.491,2.58
"FRCPQCGADFTQKGNLLRHIKL [46F_47R_49P_50Q_52G_53A_54D_55F_67L_, Q9UKT9]",-3.08,-3.48,-0.625,-1.35
"LCCNQCGFCCTQKGNLLRHIKL [46L_47C_49N_50Q_52G_53F_54C_55C_67L_, Q9UKT9]",-1.92,-2.67,-1.9,-2
"FDCDICGAFFTQKGNLLRHIKL [46F_47D_49D_50I_52G_53A_54F_55F_67L_, Q9UKT9]",-1.35,-2.45,-1.91,-1.7
"LMCEICGFKCTQKGNLLRHIKL [46L_47M_49E_50I_52G_53F_54K_55C_67L_, Q9UKT9]",0.00993,-0.209,0.918,1.45
"FHCNQCGHMFTQKGNLLRHIKL [46F_47H_49N_50Q_52G_53H_54M_55F_67L_, Q9UKT9]",-2.28,-2.39,-2.58,-2.2
"FYCNICGATFTQKGNLLRHIKL [46F_47Y_49N_50I_52G_53A_54T_55F_67L_, Q9UKT9]",0.426,2.67,0.933,-0.961
"FDCPICGATFTQKGNLLRHIKL [46F_47D_49P_50I_52G_53A_54T_55F_67L_, Q9UKT9]",1.59,0.119,1.11,1.68
"FLCDICGATFTQKGNLLRHIKL [46F_47L_49D_50I_52G_53A_54T_55F_67L_, Q9UKT9]",-1.67,-1.74,-0.434,-0.565
"FECPICGATFTQKGNLLRHIKL [46F_47E_49P_50I_52G_53A_54T_55F_67L_, Q9UKT9]",0.0819,-0.536,1.91,2.9
"FLCPICGATFTQKGNLLRHIKL [46F_47L_49P_50I_52G_53A_54T_55F_67L_, Q9UKT9]",-1.02,-0.515,1.48,1.68
"FWCPICGATFTQKGNLLRHIKL [46F_47W_49P_50I_52G_53A_54T_55F_67L_, Q9UKT9]",2.22,3.57,1.64,0.523
"FYCPICGATFTQKGNLLRHIKL [46F_47Y_49P_50I_52G_53A_54T_55F_67L_, Q9UKT9]",3.2,3.57,2.42,1.16
"FTCPICGATFTQKGNLLRHIKL [46F_47T_49P_50I_52G_53A_54T_55F_67L_, Q9UKT9]",0.225,2.5,2.28,2.88
"FGCNICGATFTQKGNLLRHIKL [46F_47G_49N_50I_52G_53A_54T_55F_67L_, Q9UKT9]",0.0778,1.89,1.52,0.109
"FQCNICGATFTQKGNLLRHIKL [46F_47Q_49N_50I_52G_53A_54T_55F_67L_, Q9UKT9]",-0.501,1.47,1.42,3.87
"FQCDICGATFTQKGNLLRHIKL [46F_47Q_49D_50I_52G_53A_54T_55F_67L_, Q9UKT9]",-0.685,1.86,0.81,3.25
"FCCDICGATFTQKGNLLRHIKL [46F_47C_49D_50I_52G_53A_54T_55F_67L_, Q9UKT9]",0.685,1.05,1.24,0.177
"FICPQCGADFTQKGNLLRHIKL [46F_47I_49P_50Q_52G_53A_54D_55F_67L_, Q9UKT9]",-3.68,-2.36,-1.84,-2.04
"FFCPICGHLFTQKGNLLRHIKL [46F_47F_49P_50I_52G_53H_54L_55F_67L_, Q9UKT9]",-0.994,-0.746,-0.828,-1.02
"LLCEICGFFCTQKGNLLRHIKL [46L_47L_49E_50I_52G_53F_54F_55C_67L_, Q9UKT9]",-0.357,-0.957,-0.00991,0.351
"FMCDICGAMFTQKGNLLRHIKL [46F_47M_49D_50I_52G_53A_54M_55F_67L_, Q9UKT9]",-1.51,-1.89,0.647,-1.45
"FGCPICGRQFTQKGNLLRHIKL [46F_47G_49P_50I_52G_53R_54Q_55F_67L_, Q9UKT9]",2.87,0.813,0.341,-0.4
"LECPICGFVCTQKGNLLRHIKL [46L_47E_49P_50I_52G_53F_54V_55C_67L_, Q9UKT9]",-0.508,-0.452,1.81,2.84
"FRCPVCGAYFTQKGNLLRHIKL [46F_47R_49P_50V_52G_53A_54Y_55F_67L_, Q9UKT9]",-0.775,0.429,1.02,1.64
"LHCEICGFQCTQKGNLLRHIKL [46L_47H_49E_50I_52G_53F_54Q_55C_67L_, Q9UKT9]",2.39,2.27,1.7,1.64
"LCCNQCGFNCTQKGNLLRHIKL [46L_47C_49N_50Q_52G_53F_54N_55C_67L_, Q9UKT9]",-2,-2.61,-2.13,-1.77
"FTCDVCGARFTQKGNLLRHIKL [46F_47T_49D_50V_52G_53A_54R_55F_67L_, Q9UKT9]",0.31,1.8,0.304,1.36
